# Bioassay records (PubChem)
# Most compounds without a hit are left out; they make up all but 0.5% or so of the library.
# Tat transport: E. coli Tat transport inhibition. E. coli MC4100 TorA-mCherry Tat export, fluorescence. inhibition, % at 10 µM. 340,000 compounds, 0.036% hits;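 active = mean replicate inhibition at least 50% and at least half of replicates individually reaching 50%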;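 note: exported cargo escapes ClpAP degradation while cytoplasmic cargo is degraded and loses fluorescence; 0% = median of neutral control wells and 100% = median of NaSCN control wells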
# E coli growth-1: E. coli growth inhibition. Escherichia coli growth, OD600, 23 h; active compounds read low. OD600 absorbance (concentration not given with the values). 330,000 compounds, 0.21% hits. AID 1053175;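 active = OD600 absorbance below the run mean of sample wells minus 3.6 SD, in any replicate, cut at about 0.56 in these data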
# phage Ecoli inh: E. coli growth loss with phage present. growth absorbance. inhibition, % at 11.9 µM. 360,000 compounds, 0.26% hits. AID 651602; in the data active = inhibition above about 11%
# AddAB inh: less growth of phage-infected E. coli with AddAB; E. coli expressing H. pylori AddAB, absorbance growth; inhibition, % at 11.9 µM; 330,000 compounds, 0.29% hits; in the data active = inhibition above about 12%;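 note: 0% = vehicle wells of infected cells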
# E coli growth-2: counter-screen for AddAB inhibitors: E. coli growth inhibition; inhibition, % at 11.9 µM; E. coli V3065 growth, OD600 absorbance, 18 h; 330,000 compounds, 0.27% hits;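 active = inhibition above the campaign's mean inhibition across all tested compounds plus 3 SD, cut at about 9.9% in these data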;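 note: uninfected addAB+ strain grown without phage in ampicillin broth; 0% = DMSO wells and 100% = ciprofloxacin 0.95 µg/ml wells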
# RecBCD conf: growth loss of phage-infected V66 E. coli, RecBCD confirmation screen; shares compounds with phage Ecoli inh; E. coli V66 + T4 2- phage, growth OD; inhibition, % at 11.9 µM; 890 compounds, 45% hits;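 active = mean inhibition over triplicates exceeding the hit threshold derived in the original primary screen, cut at about 11% in these data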
# Ecoli viability: bacterial viability inhibition counter-screen for RecBCD. 890 compounds, 29% hits. shares compounds with phage Ecoli inh. E. coli viability, absorbance (OD) growth. inhibition, % at 11.9 µM. AID 651983; in the data active = inhibition above about 20%;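 note: E. coli strain V66 grown with compound alone and no phage infection; 0% = bacteria with DMSO vehicle only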
# AddAB counter: growth loss of phage-infected AddAB E. coli, RecBCD counter-screen; 890 compounds, 45% hits; inhibition, % at 11.9 µM; AID 651984; shares compounds with phage Ecoli inh; E. coli expressing H. pylori AddAB + T4 phage, OD growth; gene 2 mutant T4, recBCD-deleted host;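 active = mean inhibition above the solvent-only control wells' mean plus 3 SD, cut at about 22% in these data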;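 note: higher means less bacterial growth from phage killing when AddAB is blocked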
# Active calls of the source: *; . = no result given.
SMILES,Tat transport,E coli growth-1,phage Ecoli inh,AddAB inh,E coli growth-2,RecBCD conf,Ecoli viability,AddAB counter
CC(C)(C)c1cc2nc3c(c(=O)n2[nH]1)CN(Cc1ccccc1)C3=O,.,0.65,12*,1,2,-1,0,-1
O=C(NNC(=O)c1cc2ccccc2cc1O)Nc1ccccc1F,-5,0.68,11*,12,9.9*,6,7,10
Cc1ccc(-c2nc3ccc(Cl)cc3c(=O)n2O)cc1,-6,0.66,11*,4,7,5,7,10
NC(=S)N/N=C/c1ccc(C(F)(F)F)cc1,-4,.,4,0,2,.,.,.
O=C(Nc1cccc2ccccc12)c1ccc([N+](=O)[O-])o1,-13,0.62,3,5,8,.,.,.
CCCCCCCCN1C(CC(=O)OC)c2cc(C(F)(F)F)ccc2S1(=O)=O (stereo not drawn),.,0.66,.,.,.,.,.,.
COC(CC1OC1C(=O)C(C)OCc1ccccc1)OC (stereo not drawn),.,0.7,.,.,.,.,.,.
S=C(NCc1ccccc1Cl)Nc1ccccc1Cl,1,0.65,3,9,3,.,.,.
Cc1nnc(SCC2=C(C(=O)O)N3C(=O)[C@@H](NC(=O)Cn4cnnn4)[C@H]3SC2)s1,-6,0.045*,94*,-1,1,102*,104*,3
COc1cccc(-c2cnc(C(O)c3cccc(OC)c3)[nH]2)c1 (stereo not drawn),.,.,11*,.,.,3,6,-10
CCCC[n+]1ccn(-c2nc3ccccc3nc2[N-]S(=O)(=O)c2ccccc2)c1,7,0.71,1,3,0,.,.,.
CCNS(=O)(=O)c1ccc(NC(=O)Cn2nc(C(F)(F)F)cc2C)cc1,-10,0.69,12*,11,11*,5,6,7
Cc1cc(C=C2C(=N)N3C(=NC2=O)SN=C3S(C)(=O)=O)c(C)n1-c1ccccc1,.,0.7,.,.,.,.,.,.
CC1CN(C(C)CO)C(=O)c2cc(NC(=O)C3CC3)ccc2OC1CN(C)S(C)(=O)=O (stereo not drawn),.,0.68,.,.,.,.,.,.
Cc1nc2ccccn2c1C(=O)N/N=C/c1ccc([N+](=O)[O-])o1,-10,.,7,9,6,.,.,.
CCN(CC)S(=O)(=O)c1cccc(NC(=O)Nc2cccc(C(F)(F)F)c2)c1,13,0.64,11*,9,7,2,4,2
S=C(NN=C(c1ccccc1)c1ccccn1)N(Cc1ccccn1)Cc1ccccn1,-8,.,15*,.,.,6,8,9
Cc1ccc(C)c(NS(=O)(=O)c2c(C)nc3sccn3c2=O)c1,-10,0.7,99*,-2,0,-2,-2,-2
COc1ccc(C)c2sc(=NC(=O)c3ccccc3)n(C)c12,-10,0.78,100*,-4,0,-1,1,1
CN(C)c1ccc(C=NNC(=O)C(=O)/C=C2\NC3(CCCC3)Cc3ccccc32)cc1,.,0.72,.,.,.,.,.,.
COc1ccc(C=NNC(=O)c2cc(-c3cccn3C)n[nH]2)cc1OC,.,0.7,.,.,.,.,.,.
C#CCOCCOCCOCCNc1nc(N2CCN(C(=O)C(CCCCN)n3cc(C(N)CO)nn3)CC2)nc(N2CCN(C(=O)C(C(C)CC)n3cc(C(N)Cc4ccc(O)cc4)nn3)CC2)n1 (stereo not drawn),.,0.65,.,.,.,.,.,.
Cc1nnc(SCC2=C(C(=O)O)N3C(=O)C(NC(=O)Cn4cnnn4)C3SC2)s1 (stereo not drawn),0,0.062*,100*,-3,-1,104*,106*,1
O=C(Oc1c(Br)cc([N+](=O)[O-])cc1Br)c1cccnc1,22,0.48*,13*,10,6,14*,17,18
N#Cc1c2ccc([N+](=O)[O-])cc2[n+]([O-])n1-c1ccccc1,0,.,17*,37*,38*,16*,18,51*
SMILES,Tat transport,E coli growth-1,phage Ecoli inh,AddAB inh,E coli growth-2,RecBCD conf,Ecoli viability,AddAB counter
COC1C=COC2(C)Oc3c(C)c(O)c4c(O)c(c(CN5CCN(C)CC5)c(O)c4c3C2=O)NC(=O)C(C)=CC=CC(C)C(O)C(C)C(O)C(C)C(OC(C)=O)C1C (stereo not drawn),8,.,1,.,.,.,.,.
CC(=NNC(=S)Nc1ccccc1)c1ccccn1,.,.,16*,.,.,7,9,7
CCN1C(=O)C2C(c3ccc(-c4ccc(OC)cc4)c(OC)c3)N[C@@](Cc3ccccc3)(C(=O)OC)C2C1=O (stereo partly drawn),.,0.69,.,.,.,.,.,.
CCCC[n+]1ccn(-c2nc3ccccc3nc2[N-]S(=O)(=O)c2cccs2)c1,-2,0.67,97*,-1,0,2,2,-2
CC(=NNC(=S)Nc1ccccc1Cl)c1ccccn1,1,.,14*,.,.,10,9,14
FC(F)Sc1ccc(NC(=S)NCC2CCCCC2)cc1,-8,0.54,13*,8,9,3,5,6
NC(=O)NN=Cc1ccc(-c2ccc([N+](=O)[O-])cc2)o1,.,0.67,.,.,.,.,.,.
O=C(Nc1nnc(-c2ccccn2)o1)c1cccc(Cl)c1,-6,0.57,-6,0,-7,.,.,.
Nc1nc(N)c2cc(S(=O)(=O)c3cccc(C(F)(F)F)c3)ccc2n1,.,.,24*,.,.,32*,27*,59*
Oc1ccc(F)c2cccnc12,-1,0.68,3,1,1,.,.,.
CC(=O)c1cccc(NC(=O)CSc2ccc(-c3ccccn3)nn2)c1,2,0.61,11*,11,6,4,3,18
CCN(CC)CCNS(=O)(=O)c1ccc(C(=O)NN)cc1,-5,0.69,2,0,0,.,.,.
O=C(NNC(=O)c1cc(Br)ccc1Cl)c1csc(N2CCOCC2)n1,5,0.73,-1,3,-3,.,.,.
COc1ccc(C2CC(=O)C=C(C=Cc3ccccc3)C2)cc1OC (stereo not drawn),.,0.68,.,.,.,.,.,.
CC(C)Cc1ccc(CN2CCCC(NC(=O)c3ccnn3C)C2)cc1 (stereo not drawn),9,0.66,1,0,-1,.,.,.
Cc1cc(-c2ccccc2)n(-c2cc(N/N=C/c3ccccc3O)ncn2)n1,-4,.,16*,9,5,6,7,4
Fc1ccc(CNC(=S)Nc2ccc(Cl)cc2)cc1,-2,0.63,12*,8,8,5,7,7
CC(=O)c1ccc(NC(=O)c2ccc([N+](=O)[O-])o2)cc1,1,0.47*,17*,.,.,11*,14,66*
